Compound activity deposited in PubChem BioAssay by several laboratories.
Most compounds without a hit are left out; they make up all but 2.4% or so of the library.
TLR9-MyD88 block = TLR9-MyD88 interaction inhibition. Q9NR96+Q99836. inhibition, % at 4.98 µM. CHO BLA complementation TLR9-MyD88, CCF4 FRET ratio. actives 0.21% (n = 340,000);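 active means inhibition above the mean over all tested compounds plus 3 SD, cut at about 21% in these data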
CRFR2-BP antag = CRF-BP/CRF-R2 complex antagonism; AID 588475; inhibition, % at 11.8 µM; HEK293 CRF-R2/CRF-BP, CRF-induced calcium fluorescence; actives 0.59% (n = 350,000);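 active means inhibition of the ligand-induced calcium signal above about 50% at the single tested concentration, limit read from the data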
ABHD5-PLIN5 inh = ABHD5-PLIN5 protein interaction inhibition; inhibition, % at 4 µM; AID 602281; Q00G26+Q8WTS1; actives 0.78% (n = 360,000); Split G. princeps luciferase complementation, luminescence, 4 h;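 active means inhibition above the mean inhibition across every tested compound plus 3 SD, cut at about 22% in these data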
HTR2A ag = agonists of mouse serotonin 5-HT2A receptor (HTR2A); P35363; CHO-K1 mHTR2A beta-arrestin complementation, luminescence; percent of 30 µM serotonin response; activation, % at 7.6 µM; actives 0.66% (n = 360,000); AID 624169;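 active means activation above a run cutoff, the mean activation of all tested compounds plus 3 SD, cut at about 14% in these data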
Target sequence (P35363 whole entry, looked up): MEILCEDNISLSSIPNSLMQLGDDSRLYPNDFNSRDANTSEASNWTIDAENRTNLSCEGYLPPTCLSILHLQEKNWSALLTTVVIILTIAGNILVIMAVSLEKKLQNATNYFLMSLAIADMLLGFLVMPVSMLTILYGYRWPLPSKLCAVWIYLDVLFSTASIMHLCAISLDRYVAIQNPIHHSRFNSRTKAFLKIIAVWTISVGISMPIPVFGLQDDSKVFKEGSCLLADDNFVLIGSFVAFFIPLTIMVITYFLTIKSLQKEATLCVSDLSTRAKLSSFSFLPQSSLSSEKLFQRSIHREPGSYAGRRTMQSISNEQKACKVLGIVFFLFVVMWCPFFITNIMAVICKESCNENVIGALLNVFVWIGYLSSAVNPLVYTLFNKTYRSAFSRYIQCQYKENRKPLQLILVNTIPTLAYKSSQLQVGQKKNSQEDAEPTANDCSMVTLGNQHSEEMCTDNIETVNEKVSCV
TLR4 MyD88 comp = TLR4-MyD88 interaction inhibition in cells; inhibition, % at 8.4 µM; O00206+Q99836; actives 0.18% (n = 200,000); AID 861; HeLa CL3-4 TLR4/MyD88 BLA complementation, FRET ratio; in the data active means inhibition above about 25%
NOD2-RIPK2 inh = inhibitors of human NOD2-RIPK2 interaction | CHO BLA complementation NOD2-RIPK2, CCF4 ratio | inhibition, % at 4.98 µM | actives 0.38% (n = 360,000) | AID 624267; in the data active means inhibition above about 21%
ABHD5-PLIN5 conf = confirmation of human ABHD5-PLIN5 interaction inhibitors. shares compounds with ABHD5-PLIN5 inh. biochemical ABHD5-PLIN5 interaction, luminescence. inhibition, % at 4 µM. actives 67% (n = 2,200). AID 651612; in the data active means inhibition above about 23%
HNF4 split-luc = counter-screen for ABHD5-PLIN5 inhibitors: HNF4 split-luciferase. shares compounds with ABHD5-PLIN5 inh. HNF4 dimerization, luminescence, biochemical. inhibition, % at 4 µM. actives 77% (n = 2,200). AID 651674;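 active means mean inhibition across replicate wells exceeding the computed hit threshold, cut at about 13% in these data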;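 further: light from luciferase halves that rejoin when HNF4 fusion proteins dimerize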
A number is an active result; – = inactive; · = not tested or not shown; ! = repeats disagree.

SMILES | TLR9-MyD88 block | CRFR2-BP antag | ABHD5-PLIN5 inh | HTR2A ag | TLR4 MyD88 comp | NOD2-RIPK2 inh | ABHD5-PLIN5 conf | HNF4 split-luc
CC(C)[C@H](CN1CCC[C@H]1CN1C(N)=NC[C@@H]1Cc1ccccc1)N1C[C@@H](Cc2ccccc2)N(CCc2ccc(Cl)c(Cl)c2)C1=N | – | – | 36 | – | · | – | 23 | –
CCC(C)NC(=O)Nc1ccc2c(c1)N(C)C(=O)c1ccccc1S2 (stereo not drawn) | – | – | 46 | – | – | – | 60 | –
Cc1noc(C)c1NC(=O)N1C[C@H](O)COC[C@H]2O[C@@H](CC(=O)NCC3CCCCC3)CC[C@@H]21 | · | · | – | – | · | – | · | ·
Cn1c(NCCN2CCCCC2)cc(=O)n(C)c1=O | – | – | 28 | – | – | – | – | –
Cc1cccc(C)c1NC(=O)c1ccc(-c2ccc(Cl)cc2Cl)o1 | – | – | – | – | – | – | · | ·
CN(C)CCCNC(=O)C[C@H]1C[C@H](C(=O)N2CCOCC2)[C@@]2(CCC3CCCC3)c3[nH]c4cc(-c5ccco5)ccc4c3CCN2C1=O | – | – | 25 | – | · | – | – | –
Cc1ccc(-n2cc(-c3ccccc3)c3c(N4CCN(C)CC4)ncnc32)cc1 | – | – | 24 | – | – | – | – | –
CSC1=NSC2=NC(=O)/C(=C\c3cccs3)C(=N)N12 | – | – | – | – | – | – | · | ·
C[C@@H]1CN([C@H](C)CO)C(=O)CCCn2nncc2CO[C@H]1CN(C)Cc1ccc(O)cc1 | – | – | – | – | · | – | · | ·
CN(C)CCCN(C(=O)c1sc2ccccc2c1Cl)c1nc2ccc(F)cc2s1 | – | – | 25 | – | – | – | – | –
COc1ccc(NC(=O)N(C)C[C@@H]2OCc3cnnn3CCCC(=O)N([C@H](C)CO)C[C@@H]2C)cc1 | – | – | – | – | · | – | · | ·
CCCCCCCCCc1conc1C(=O)/C=C/c1oc2c(c1C)CCC(C)C2 (stereo not drawn) | · | · | 42 | – | · | – | 37 | –
CC1(C(=O)NS(=O)(=O)c2cccc(Cl)c2)CCN1C(=O)C1(c2ccccc2)CC1 (stereo not drawn) | · | · | – | – | · | – | · | ·
CCNC(=O)C[C@@H]1C=C[C@@H](NS(=O)(=O)c2ccc(F)cc2)[C@@H](CO)O1 | · | · | – | – | · | – | · | ·
O=C(Nc1nnc(S(=O)(=O)N2CCCCCC2)s1)c1ccc(Br)cc1 | – | – | – | – | · | – | · | ·
CC(C)[C@@H]1CN=C(N)N1C[C@@H]1CCCN1C[C@H](C)N1C[C@@H](Cc2ccccc2)N(CCc2ccc(Cl)c(Cl)c2)C1=N | – | – | – | – | · | – | · | ·
C=C(NC(=O)C(=C)NC(=O)c1csc(C2=NC3c4csc(n4)C4NC(=O)c5csc(n5)C(C(C)(O)C(C)O)NC(=O)C5CSC(=N5)/C(=C/C)NC(=O)C(C(C)O)NC(=O)c5csc(n5)C3(CC2)NC(=O)C(C)NC(=O)C(=C)NC(=O)C(=C)NC(=O)C(C(C)C)NC2C=Cc3c(C(C)O)cc(nc3C2O)C(=O)OC4C)n1)C(N)=O (stereo not drawn) | – | – | 28 | – | · | – | 66 | –
CN(C)CCCN(C(=O)/C=C/c1cccs1)c1nc2ccc(F)cc2s1 | – | – | 39 | – | – | – | – | 24
COc1ccc(S(=O)(=O)Nc2cccc3c2O[C@H](CN(C)Cc2ccncc2)[C@@H](C)CN([C@H](C)CO)C3=O)cc1 | – | – | 24 | – | · | – | – | –
COc1ccc(S(=O)(=O)Nc2cccc3c2O[C@H](CN(C)Cc2ccccc2)[C@@H](C)CN([C@H](C)CO)C3=O)cc1 | – | – | – | – | · | – | · | ·
CC(C)N(C(=O)C1CC(=O)OC12CCCCC2)C(C)C (stereo not drawn) | – | – | – | – | – | – | · | ·
Cc1nn(C)cc1/C=C/C(=O)c1ccccc1 | – | – | – | – | – | – | · | ·
O=C(C=Cc1ccccc1)CC(c1ccccc1)N1CCOCC1 (stereo not drawn) | – | – | 77 | – | · | – | 100 | 95
O=c1[nH]c(/C=C\c2cccc(O)c2)nc(O)c1[N+](=O)[O-] | – | – | 52 | – | · | – | 52 | 43
CO[C@H]1CN(C)C(=O)c2cc(NC(=O)c3cc(C)on3)ccc2OC[C@@H](C)N(C(=O)C2CC2)C[C@H]1C | · | · | – | – | · | – | · | ·
SMILES | TLR9-MyD88 block | CRFR2-BP antag | ABHD5-PLIN5 inh | HTR2A ag | TLR4 MyD88 comp | NOD2-RIPK2 inh | ABHD5-PLIN5 conf | HNF4 split-luc
COc1ccc(CC(=O)n2[nH]c(=O)cc(C)c2=O)cc1OC | – | – | 42 | – | · | – | 65 | 87
O=C(/C=C/c1ccccc1O)c1ccc(Cl)cc1 | – | – | 58 | – | – | – | 94 | 75
CC1(C(=O)Nc2cnc3ccccc3c2)CCN1Cc1ccc(-c2ccccc2)o1 (stereo not drawn) | · | · | 65 | – | · | – | 47 | 70
Cc1ccc(F)c(S(=O)(=O)NC(=O)C2(C)CCN2C(=O)c2ccc(C(F)(F)F)nc2C)c1 (stereo not drawn) | · | · | – | – | · | – | · | ·
O=C(CCl)N1N=C(c2ccco2)CC1c1cccs1 (stereo not drawn) | – | – | 24 | – | – | – | 30 | 20
Fc1cccc(Cl)c1C1SCc2nc3ccccc3n21 (stereo not drawn) | · | · | – | – | · | – | · | ·
CCOC(=O)[C@]12CCC=C1N(Cc1cccc3ccccc13)C(=O)[C@H](CC(=O)NCCCN1CCCC1=O)C2 | · | · | – | – | · | – | · | ·
N#CCc1c(C#N)c(N)nc(N2CCN(C=O)CC2)c1C#N | – | – | 23 | – | – | – | – | –
COc1cc2c3c(cccc3c1)C(=O)N(CCN1CCCC1)C2=O | – | – | – | – | · | – | · | ·
CC1(C(=O)NCC(F)(F)F)CCN1C(=O)Cc1ccc(-c2ccccc2)cc1 (stereo not drawn) | · | · | – | – | · | – | · | ·
Cc1[nH]c2ccccc2c1C(=O)C(=O)NCCCc1ccccc1 | – | – | – | – | · | – | · | ·
CCOC(=O)Cc1ccc(Nc2nc3cc(-c4sccc4C)sc3c(=O)n2C)cc1 | · | · | – | – | · | – | · | ·
COC(=O)c1cc(=O)n(-c2ccc(F)cc2)c(=Nc2ccc(F)cc2)s1 | – | – | 40 | – | – | – | 71 | 49
COc1c2c(c(OC)c3ccccc13)[C@]1(OC2)O[C@H](CCO)C[C@H](O)[C@H]1O | · | · | – | – | · | – | · | ·
NS(=O)(=O)c1ccc(N2CCCCCC2)c([N+](=O)[O-])c1 | · | – | 74 | – | – | – | – | 13
COc1cc(/C=C/C(=O)c2ccc(Cl)s2)cc(OC)c1O | – | – | 38 | – | – | – | 74 | 38
O=C(c1ccco1)N1CCN=C1SCc1c(F)cccc1Cl | – | – | – | – | – | – | · | ·
